From ChEMBL document CHEMBL4513135, “CO-ADD screening of IQOG CSIS (Spain) compounds”
“And” between values parts separate entries of the source, which are not always exact repeats. Identical values can stand only once. Results with a measured potency or affinity are listed apart.

Key:
Klebsiella pneumoniae = settings: Concentration 32 ug.mL-1; ASSAY_TEST Inhibition of Bacterial Growth; detection method Absorption (OD600); MEDIA CAMHB; plate type 384well; NBS; CORNING #3640; time 18 hr
Candida albicans = settings: 32 ug/mL
Cryptococcus neoformans = settings: Concentration 32 ug.mL-1; ASSAY_TEST Inhibition of Fungal Growth; detection method Resazurin; Absorption (OD600-OD570); plate type 384well; NBS; CORNING #3640

Compound O=C1OC(c2ccccc2)=NC12CC2c1ccc([N+](=O)[O-])cc1 (stereo not drawn) has an Inhibition (Klebsiella pneumoniae) of 15.67%, an Inhibition (Candida albicans) of 1.56% and an Inhibition (Cryptococcus neoformans) of -2.27%.
Cc1ccc2nc(Cl)c(/C=N/N)cc2c1 was tested, and the Inhibition (Klebsiella pneumoniae) was 10.01%, the Inhibition (Candida albicans) was 15.7% and the Inhibition (Cryptococcus neoformans) was -3.85%.
N#Cc1c(N)nc(NCc2ccccc2)c(C#N)c1-c1ccccc1 gave an Inhibition (Klebsiella pneumoniae) of -1.47%, an Inhibition (Candida albicans) of 0.34% and an Inhibition (Cryptococcus neoformans) of -28.27%.
O=Cc1ccc(OCCO[N+](=O)[O-])cc1 gave an Inhibition (Klebsiella pneumoniae) of 8.5%, an Inhibition (Candida albicans) of 5.46% and an Inhibition (Cryptococcus neoformans) of -2.32%.
N#Cc1c(-c2cccc([N+](=O)[O-])c2)c2ccc3ccccc3c2oc1=O was tested, and the Inhibition (Candida albicans) was 4.25% and -0.04% and 3.33%.
CC1(C)OS(=O)(=O)C2=C1NC(N)=C(C#N)C2c1ccccc1 (stereo not drawn) gave an Inhibition (Klebsiella pneumoniae) of 11.24%, an Inhibition (Candida albicans) of 0.27% and an Inhibition (Cryptococcus neoformans) of -2.35%.
With CC(=O)Nc1n[nH]c2nc(N)c(C#N)c(-c3ccccc3)c12 the Inhibition (Klebsiella pneumoniae) was 17.23%, the Inhibition (Candida albicans) was 3.09% and the Inhibition (Cryptococcus neoformans) was -57.93%.
Cc1ccc(-c2c(C#N)c(N)nc3c2S(=O)(=O)OC3(C)C)cc1 showed an Inhibition (Klebsiella pneumoniae) of 10.18%, an Inhibition (Candida albicans) of 1.92% and an Inhibition (Cryptococcus neoformans) of -1.83%.
Work on COc1ccc(C2C(C#N)=C(N)Oc3[nH]nc(C)c32)cc1 (stereo not drawn) yielded an Inhibition (Klebsiella pneumoniae) of -10.09%, an Inhibition (Candida albicans) of 1.54% and an Inhibition (Cryptococcus neoformans) of -3.79%.
CN1C/C(=C\Cl)n2c1c(C#N)c(-c1ccccc1)c(C#N)c2=O was tested, and the Inhibition (Klebsiella pneumoniae) was 4.05%, the Inhibition (Candida albicans) was 3.56% and the Inhibition (Cryptococcus neoformans) was -47.27%.
For N#Cc1cc2c(N)c3c(nc2nc1Cl)CCN(Cc1ccccc1)C3, the Inhibition (Klebsiella pneumoniae) was 13.32%, the Inhibition (Candida albicans) was 2.4% and the Inhibition (Cryptococcus neoformans) was -88.69%.
Work on O=C1OC(c2ccccc2)=NC1=Cc1ccc([N+](=O)[O-])cc1 yielded an Inhibition (Klebsiella pneumoniae) of 9.13%, an Inhibition (Candida albicans) of -1.46% and an Inhibition (Cryptococcus neoformans) of -3.36%.
CC1Cc2ccccc2N1/N=C/c1ccccc1 (stereo not drawn) was tested, and the Inhibition (Klebsiella pneumoniae) was 2.26%, the Inhibition (Candida albicans) was -2.78% and the Inhibition (Cryptococcus neoformans) was -3.88%.
With CCOC(=O)N/N=C/c1ccccc1 the Inhibition (Klebsiella pneumoniae) was 8.83%, the Inhibition (Candida albicans) was 4.9% and the Inhibition (Cryptococcus neoformans) was -5.96%.
For Cn1cc(/C=C2\NC(=S)NC2=O)c2ccccc21, the Inhibition (Klebsiella pneumoniae) was 6.37%, the Inhibition (Candida albicans) was -0.01% and the Inhibition (Cryptococcus neoformans) was -4.32%.
Work on Cl.ClCCCCCN1CCCCC1 yielded an Inhibition (Klebsiella pneumoniae) of 6.55%, an Inhibition (Candida albicans) of 2.45% and an Inhibition (Cryptococcus neoformans) of -4.11%.
O=c1oc2cc(O)ccc2cc1-c1ccccc1 gave an Inhibition (Klebsiella pneumoniae) of 3.33%, an Inhibition (Candida albicans) of -0.21% and an Inhibition (Cryptococcus neoformans) of -4.62%.
In the case of Cc1nc2c3cnn(-c4ccccc4)c3nc(C)n2n1, the Inhibition (Klebsiella pneumoniae) is reported as 15.01%, the Inhibition (Candida albicans) is reported as -1.82% and the Inhibition (Cryptococcus neoformans) is reported as -6.35%.
In the case of Nc1c2c(nc3c1CC(c1c(Cl)cccc1Cl)C(=O)N3)CCCC2 (stereo not drawn), the Inhibition (Klebsiella pneumoniae) is reported as 0.93%, the Inhibition (Candida albicans) is reported as -0.19% and the Inhibition (Cryptococcus neoformans) is reported as -92.02%.
N#Cc1cc(C#N)c(Cl)nc1N gave an Inhibition (Klebsiella pneumoniae) of -13.03%, an Inhibition (Candida albicans) of 2.15% and an Inhibition (Cryptococcus neoformans) of -5.53%.
With CC(=O)C(=Cc1ccccc1)C(=O)O[C@H]1C[C@H](C)CC[C@H]1C(C)C the Inhibition (Klebsiella pneumoniae) was 13.75%, the Inhibition (Candida albicans) was 10.8% and the Inhibition (Cryptococcus neoformans) was -6.7%.
Work on Cc1ccc(CNNC(=O)c2c[nH]c3ccccc23)cc1 yielded an Inhibition (Klebsiella pneumoniae) of 5.46%, an Inhibition (Candida albicans) of -1.04% and an Inhibition (Cryptococcus neoformans) of -5.03%.
CCOC(=O)C1=C(C)OC(N)=C(C#N)C1c1ccco1 (stereo not drawn) showed an Inhibition (Klebsiella pneumoniae) of 6.85%, an Inhibition (Candida albicans) of 1.71% and an Inhibition (Cryptococcus neoformans) of -29.39%.
Cc1ccc(/C=N/NC(=O)c2c[nH]c3ccccc23)cc1 was tested, and the Inhibition (Klebsiella pneumoniae) was 10.41%, the Inhibition (Candida albicans) was 1.17% and the Inhibition (Cryptococcus neoformans) was -0.49%.
For C#CCN(C)c1cc(Cl)nc(N)n1, the Inhibition (Klebsiella pneumoniae) was 16.87%, the Inhibition (Candida albicans) was 11.4% and the Inhibition (Cryptococcus neoformans) was -46.13%.
For C#CCN(C)c1nc(NCCC2CCN(Cc3ccccc3)CC2)c(C#N)cc1C#N.Cl, the Inhibition (Klebsiella pneumoniae) was 3.63%, the Inhibition (Candida albicans) was -0.31% and the Inhibition (Cryptococcus neoformans) was 0.75%.
For N#Cc1c(N)nc(NC2CCN(Cc3ccccc3)CC2)c(C#N)c1-c1ccccc1, the Inhibition (Klebsiella pneumoniae) was 9.32%, the Inhibition (Candida albicans) was 2.69% and the Inhibition (Cryptococcus neoformans) was -66.18%.
Compound CC1Cc2c(Br)nc3nc4c(c(N)c3c2NC1=O)CCCC4 (stereo not drawn) has an Inhibition (Klebsiella pneumoniae) of 20.62%, an Inhibition (Candida albicans) of -0.9% and an Inhibition (Cryptococcus neoformans) of -91.63%.
Compound N#CCC(=C(C#N)C#N)c1ccccc1 has an Inhibition (Klebsiella pneumoniae) of 11.23%, an Inhibition (Candida albicans) of 5.35% and an Inhibition (Cryptococcus neoformans) of -3.99%.
Work on CCCCNNC(=O)c1cc2ccccc2[nH]1 yielded an Inhibition (Klebsiella pneumoniae) of -6.75%, an Inhibition (Candida albicans) of -0.51% and an Inhibition (Cryptococcus neoformans) of -1.71%.
With CCOC(=O)C1=C(C)OC(N)=C(C#N)C1c1ccc(OC)cc1 (stereo not drawn) the Inhibition (Klebsiella pneumoniae) was 14.63%, the Inhibition (Candida albicans) was 2.59% and the Inhibition (Cryptococcus neoformans) was -5.46%.
COc1ccc(CNNC(=O)c2cc3ccccc3[nH]2)cc1O gave an Inhibition (Klebsiella pneumoniae) of 4.75%, an Inhibition (Candida albicans) of 0.7% and an Inhibition (Cryptococcus neoformans) of 0.55%.
Work on O=C(O)n1ccc2ccccc21 yielded an Inhibition (Klebsiella pneumoniae) of 4.22%, an Inhibition (Candida albicans) of 4.1% and an Inhibition (Cryptococcus neoformans) of -3.58%.
In the case of C=C1CN(C)c2c(C#N)cc(C#N)c(=S)n21, the Inhibition (Klebsiella pneumoniae) is reported as 3.88%, the Inhibition (Candida albicans) is reported as 4.91% and the Inhibition (Cryptococcus neoformans) is reported as -13.76%.
With CCOC(=O)C1=C(C)Oc2nc3c(c(N)c2C1c1nccn1C)CCC3 (stereo not drawn) the Inhibition (Klebsiella pneumoniae) was 4.43%, the Inhibition (Candida albicans) was -1.64% and the Inhibition (Cryptococcus neoformans) was -84.25%.
COc1nc(N)c(C#N)c(-c2ccccc2)c1C#N gave an Inhibition (Klebsiella pneumoniae) of 5.51%, an Inhibition (Candida albicans) of 1.23% and an Inhibition (Cryptococcus neoformans) of -13.41%.
Work on COC(=O)C(=Cc1ccc([N+](=O)[O-])cc1)NC(=O)c1ccccc1 yielded an Inhibition (Klebsiella pneumoniae) of 11.76%, an Inhibition (Candida albicans) of 0.51% and an Inhibition (Cryptococcus neoformans) of -0.7%.
O=C(N/N=C/c1c[nH]c2ccccc12)C(c1ccccc1)c1ccccc1 was tested, and the Inhibition (Klebsiella pneumoniae) was 10.97%, the Inhibition (Candida albicans) was 1.46% and the Inhibition (Cryptococcus neoformans) was -1.94%.
COc1ccccc1-c1c(C#N)c(=O)oc2c1ccc1ccccc12 gave an Inhibition (Klebsiella pneumoniae) of 11.02%, an Inhibition (Candida albicans) of 9.28% and an Inhibition (Cryptococcus neoformans) of -7.79%.
COC1(N)Oc2ccc3ccccc3c2C(c2ccccc2)C1(Br)C#N (stereo not drawn) gave an Inhibition (Klebsiella pneumoniae) of -5.7%, an Inhibition (Candida albicans) of 8.36% and an Inhibition (Cryptococcus neoformans) of -6.17%.
